Assay outcomes deposited in PubChem BioAssay by National Center for Advancing Translational Sciences (NCATS).
Pf growth 48h: inhibits P. falciparum growth in the first generation, 48 h. P. falciparum luciferase growth in erythrocytes, 48 h. Potency, µM (titrated, usually from 28.7 µM), usual class: inhibitors. hit rate 5.9% among 310,000. AID 504832
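First compound was added to culture medium, then infected red cells at 0.1% parasitemia and 2% hematocrit (final). After incubation at 37 C under 5% CO2, luciferase detection reagent was dispensed and light output recorded.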
HCV inh: blocks hepatitis C virus. Potency, µM (highest dose often 41.8 µM), usual class: inhibitors. hit rate 3.4% among 340,000. Huh7.5.1 HCVcc-Cre infection, luciferase reporter, 44 h
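Antiviral activity was scored by luciferase reporter output from cells infected with HCVcc-Cre (~0.5 moi) in presence of compound, 44 h infection period, cells seeded 1,000/well 4 h prior.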
HCMV antiviral: human cytomegalovirus inhibition | HFF cells, HCMV-luciferase reporter, 72 h; hits give low values | activity change, negative = inhibition, % at 57.5 µM | hit rate 4.5% among 410,000 | AID 1259415; in the data active = activity change below about -60%; inconclusive = no clear call, values can overlap the other calls; inactive = above about -39%
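Compounds were evaluated in HFFs infected with an HCMV luciferase reporter virus (MOI 1 PFU/cell). Luciferase in lysates collected 72 h post infection served as the replication measure.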
Pf growth 96h: P. falciparum growth inhibition at 96 hour, primary screen for plastid delayed-death inhibitors. P. falciparum luciferase reporter growth, 96 h. Potency, µM (series often up to 28.7 µM), actives largely listed as inhibitors. hit rate 6.9% among 320,000
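Infected RBCs, 2% Hct / 0.05% parasitemia final; luciferase-reporter P. falciparum; cpd 96 h, 37 C, 5% CO2; luciferase detection reagent; luminescence.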
A number is an active result; [ ] = remark or other dose. Shown are actives, neighbours in structure and some others; about 13% of the full set was active somewhere. Unless noted, calls follow the shape of the dose curve; as a rule, active = well fitted inhibition curve with a large enough effect; inconclusive = small, poorly fitted or top-dose-only effect, or another doubt; inactive = no such curve, though single readings can be large or run the other way.

How did O=C(Cc1ccc(Br)cc1)NC1CCCc2ccccc21 (centres undefined) do in these assays?
Pf growth 48h: inactive; HCV inh: inactive; HCMV antiviral: inactive; Pf growth 96h: inactive

Results for CCn1nc(-c2cccs2)nc2c(=O)n(C)c(=O)nc1-2 ?
Pf growth 48h: inactive; HCV inh: 0.56µM

What do the screens show for `COc1cccc(C2NC(=O)CCC2[N+](=O)[O-])c1OC` (centres undefined)?
Pf growth 48h: inactive; HCV inh: inactive; HCMV antiviral: inactive; Pf growth 96h: inactive

Results for COc1ccc(C(O)c2nc(-c3ccc4ccccc4c3)cs2)cc1 (centres undefined) ?
HCMV antiviral: inactive

Results for COc1ccccc1Nc1nnc(SCC(=O)Nc2nc(-c3ccc(F)cc3)cs2)s1 ?
Pf growth 48h: inactive; HCV inh: inactive; HCMV antiviral: -88; Pf growth 96h: 13µM

How did COCc1cc(CN(C)C(=O)C2CCC(=O)N(Cc3cccc(OC)c3)C2)[nH]n1 (centres undefined) do in these assays?
Pf growth 48h: inactive; HCV inh: inactive; HCMV antiviral: inactive; Pf growth 96h: 9.3µM

Results for O=S(=O)(c1ccc(F)c(F)c1F)N1CCN(c2ncnc3sccc23)CC1 ?
HCV inh: inconclusive; HCMV antiviral: -79.4

Results for Cc1ccc(NC(=O)c2sc(-n3nc(C)c(Cc4ccc5c(c4)OCO5)c3C)nc2C)cc1Cl ?
HCMV antiviral: inactive

What do the screens show for `CCC1=C2CC[C@H]3C(=O)N(CC)C(=O)[C@H]3[C@H]2[C@@]2(Cc3ccccc3)C(=NCCOC)OC(=O)N2C1=O`?
Pf growth 48h: inactive; HCV inh: inactive[8.37 µM]; HCMV antiviral: inactive; Pf growth 96h: inactive

How did Cc1nc(-c2cccc(NC(=O)Nc3ccc([N+](=O)[O-])cc3)c2)no1 do in these assays?
HCMV antiviral: -99

What do the screens show for `COC(=O)c1cccnc1-n1c(=O)c2cccnc2n(Cc2ccc(Cl)cc2)c1=O`?
Pf growth 48h: inconclusive; HCV inh: inactive; HCMV antiviral: inactive; Pf growth 96h: inactive

What do the screens show for `Cc1cc(NC(=O)CC2CCCC2)n(-c2nc3ccccc3[nH]2)n1`?
Pf growth 48h: inconclusive; HCV inh: inconclusive; HCMV antiviral: inactive; Pf growth 96h: 5.9µM

How did COc1ccc2c(c1)Cc1sc(NC(=O)c3cccs3)nc1-2 do in these assays?
Pf growth 48h: 5.86µM; HCV inh: inconclusive; HCMV antiviral: inactive; Pf growth 96h: inactive

What do the screens show for `O=C(O)CCCN1C(=O)/C(=C/c2ccncc2)SC1=S`?
Pf growth 48h: inconclusive; HCV inh: inconclusive; HCMV antiviral: -61; Pf growth 96h: inactive

What do the screens show for `COc1ccc(/C=N/n2cnc3c([nH]c4ccc(C)cc43)c2=O)cc1CN1CCCC1`?
Pf growth 48h: inconclusive; HCV inh: inconclusive; HCMV antiviral: inactive; Pf growth 96h: inconclusive

How did COc1ccc(/C=C/c2ccc3c(Br)ccc(O)c3n2)cc1 do in these assays?
Pf growth 48h: inactive[0.00184 µM]; HCV inh: inconclusive; HCMV antiviral: inconclusive; Pf growth 96h: inactive

What do the screens show for `Cc1ccc(N(CC(=O)NCC(O)c2ccccc2)S(=O)(=O)c2ccc(C)cc2)cc1` (centres undefined)?
Pf growth 48h: inactive; HCV inh: inactive; HCMV antiviral: inactive; Pf growth 96h: inactive

What do the screens show for `CCOc1ccc2nc(N3CCCC(C(=O)Nc4cc(Cl)c(OC)cc4OC)C3)sc2c1` (centres undefined)?
HCMV antiviral: inactive

What do the screens show for `COc1ccc2cc3c(N)nn(C(=O)c4ccc(Cl)c([N+](=O)[O-])c4)c3nc2c1`?
Pf growth 48h: inactive; HCV inh: inactive; HCMV antiviral: -91; Pf growth 96h: inactive

How did CCCCCCSc1ccc([C@H]2N[C@@](Cc3ccccc3)(C(=O)OC)[C@H]3C(=O)N(C)C(=O)[C@@H]23)cc1OC do in these assays?
Pf growth 48h: 3.29µM; HCV inh: inconclusive; HCMV antiviral: inactive; Pf growth 96h: 2.33µM

How did CCOC(=O)c1c(C)[nH]c(CCC(=O)NCc2cc(OC)c(OC)c(OC)c2)c1C do in these assays?
HCMV antiviral: inactive

What do the screens show for `COc1ccc(OC)c(CNC(=O)CSc2c3c(nc4cc(Cl)ccc24)CCCC3)c1`?
HCMV antiviral: -60

What do the screens show for `COc1cccc(CN2CC(C(=O)N(C)Cc3ccc(C)cc3)CCC2=O)c1` (centres undefined)?
Pf growth 48h: inconclusive; HCV inh: inactive; HCMV antiviral: inactive; Pf growth 96h: inactive

What do the screens show for `CCOC(=O)COc1ccc(CC)cc1C(=O)c1ccn2nc(-c3ccc(Cl)cc3)cc2n1`?
HCMV antiviral: inactive

What do the screens show for `Cc1ccc2c(=O)cc(C(=O)Nc3c(C)n(C)n(-c4ccccc4)c3=O)oc2c1`?
HCMV antiviral: inactive

How did CCc1ccc(NC(=O)Cn2cnc3nc4c(cc3c2=O)CCCC4)cc1 do in these assays?
HCMV antiviral: inactive

Results for COC(=O)[C@@]1(Cc2ccc(OC)cc2)[C@H]2c3cc(C(=O)N4CCCC4)n(Cc4ccccn4)c3C[C@H]2CN1C(=O)c1ccccc1 ?
HCMV antiviral: inactive

What do the screens show for `Cc1cccc(NC(=O)C2CCCN2S(=O)(=O)c2ccc3nc(-c4ccccc4)[nH]c3c2)c1` (centres undefined)?
HCMV antiviral: inactive

How did Cc1cc(C)cc(-n2nnc(-c3nsc(NC(=O)c4ccccc4Cl)n3)c2C)c1 do in these assays?
HCMV antiviral: inactive

How did O=C(C/C=N\OCc1ccc([N+](=O)[O-])cc1)Nc1ccc(Br)cc1 do in these assays?
Pf growth 48h: inactive; HCV inh: inactive; HCMV antiviral: -66; Pf growth 96h: inactive

What do the screens show for `Cc1ccc(-c2nc(S(=O)(=O)c3ccc(F)cc3)c(N3CCN(c4ccccc4)CC3)o2)cc1`?
HCMV antiviral: inactive

Results for CCNC(=O)N[C@H]1CC[C@@]23CCCN2C(=O)CCC[C@H]3[C@H]1C ?
HCMV antiviral: inactive

Results for CCOC(=O)c1cc2c(C)n(-c3ccc(N(C)C)cc3)c(C)c2cc(C(=O)OCC)c1=O ?
Pf growth 48h: inconclusive; HCV inh: inactive; HCMV antiviral: inactive; Pf growth 96h: 3.3µM

Results for C=CCN(c1ccccc1Cl)S(=O)(=O)c1cccc(C(=O)OCC(=O)N(C)C2CCS(=O)(=O)C2)c1 (centres undefined) ?
Pf growth 48h: inactive; HCV inh: 3.5µM; HCMV antiviral: inactive; Pf growth 96h: inactive[5.75 µM]

How did O=C(Nc1ccc(Cl)cc1)Nc1csc([N+](=O)[O-])c1 do in these assays?
Pf growth 48h: inconclusive; HCV inh: inconclusive; HCMV antiviral: -103; Pf growth 96h: inconclusive

Results for CC(NC(=O)c1ccc(Br)o1)C1CC2CCC1C2 (centres undefined) ?
Pf growth 48h: inactive; HCV inh: inactive; HCMV antiviral: inactive; Pf growth 96h: 1.04µM

Results for O=C(CC1CCCCC1)c1c(O)c2ccccc2oc1=O ?
Pf growth 48h: inactive; HCV inh: inactive; HCMV antiviral: -68; Pf growth 96h: inactive

How did Cc1cccc(NC(=O)CSc2cn(CC(=O)N3CCOCC3)c3ccccc23)c1C do in these assays?
HCMV antiviral: inactive

What do the screens show for `Cc1onc(-c2ccc(Cl)cc2Cl)c1-c1csc(N/N=C/c2ccccc2)n1`?
Pf growth 48h: 3.7µM; HCV inh: inconclusive; HCMV antiviral: inactive; Pf growth 96h: inconclusive

What do the screens show for `CCC(CC)C(=O)Nc1cccc(C(=O)Nc2ccc3c(c2)OCO3)c1`?
Pf growth 48h: inactive; HCV inh: 7.94µM; HCMV antiviral: inactive
